Results: PubChem BioAssay (NCATS)
Results filed as inconclusive are left out. Activity calls are given as the source filed them. The call rests on the fitted dose curve; in most records, active means well fitted inhibition curve with a large enough effect; inconclusive means small, poorly fitted or top-dose-only effect; inactive means flat fitted curve, though single readings scatter.

Tests used:
Assay in all cases: qHTS profiling for inhibitors of Plasmodium falciparum proliferation (AID 504749); further: nearly all actives have a fitted effect of over 60% in size
CP252 = conditions: P. falciparum in erythrocytes, SYBR Green DNA, 72 h; series mostly up to 12.8 µM
Summary of the method: (§1)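 SYBR Green fluorescence (ex 485 nm, em 535 nm) reports parasite DNA after 72 h compound exposure of infected red cells at 0.3% parasitemia, 2.5% hematocrit; signal normalized to 0.29 uM artemisinin and vehicle wells.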

CP256 = conditions: P. falciparum in erythrocytes, SYBR Green DNA, 72 h; series mostly up to 12.8 µM
Summary of the method: as §1

CP260 = conditions: P. falciparum in erythrocytes, SYBR Green DNA, 72 h; series mostly up to 12.8 µM
Summary of the method: as §1

CP262 = conditions: P. falciparum in erythrocytes, SYBR Green DNA, 72 h; series mostly up to 12.8 µM
Summary of the method: as §1

CP265 = conditions: P. falciparum in erythrocytes, SYBR Green DNA, 72 h; series mostly up to 12.8 µM
Summary of the method: as §1

CP266 = conditions: P. falciparum in erythrocytes, SYBR Green DNA, 72 h; series mostly up to 28.7 µM
Summary of the method: as §1

CP268 = conditions: P. falciparum in erythrocytes, SYBR Green DNA, 72 h; series mostly up to 12.8 µM
Summary of the method: as §1

CP269 = conditions: P. falciparum in erythrocytes, SYBR Green DNA, 72 h; series mostly up to 12.8 µM
Summary of the method: as §1

CP286 = conditions: P. falciparum in erythrocytes, SYBR Green DNA, 72 h; series mostly up to 12.8 µM
Summary of the method: as §1

CP291 = conditions: P. falciparum in erythrocytes, SYBR Green DNA, 72 h; series mostly up to 12.8 µM
Summary of the method: as §1

CP297 = conditions: P. falciparum in erythrocytes, SYBR Green DNA, 72 h; series mostly up to 12.8 µM
Summary of the method: as §1

CP305 = conditions: P. falciparum in erythrocytes, SYBR Green DNA, 72 h; series mostly up to 12.8 µM
Summary of the method: as §1

CP315 = conditions: P. falciparum in erythrocytes, SYBR Green DNA, 72 h; series mostly up to 12.8 µM
Summary of the method: as §1

CP325 = conditions: P. falciparum in erythrocytes, SYBR Green DNA, 72 h; series mostly up to 12.8 µM
Summary of the method: as §1

CP329 = conditions: P. falciparum in erythrocytes, SYBR Green DNA, 72 h; series mostly up to 12.8 µM
Summary of the method: as §1

CP335 = conditions: P. falciparum in erythrocytes, SYBR Green DNA, 72 h; series mostly up to 12.8 µM
Summary of the method: as §1

DFO2036 = conditions: P. falciparum in erythrocytes, SYBR Green DNA, 72 h; series mostly up to 12.8 µM
Summary of the method: as §1

DIV14 = conditions: P. falciparum in erythrocytes, SYBR Green DNA, 72 h; series mostly up to 12.8 µM
Summary of the method: as §1

DIV17 = conditions: P. falciparum in erythrocytes, SYBR Green DNA, 72 h; series mostly up to 12.8 µM
Summary of the method: as §1

DIV30 = conditions: P. falciparum in erythrocytes, SYBR Green DNA, 72 h; series mostly up to 12.8 µM
Summary of the method: as §1

Dd2 = conditions: P. falciparum in erythrocytes, SYBR Green DNA, 72 h; series mostly up to 12.8 µM
Summary of the method: as §1

ECU = conditions: P. falciparum in erythrocytes, SYBR Green DNA, 72 h; series mostly up to 12.8 µM
Summary of the method: as §1

FAB9 = conditions: P. falciparum in erythrocytes, SYBR Green DNA, 72 h; series mostly up to 12.8 µM
Summary of the method: as §1

GB4 = conditions: P. falciparum in erythrocytes, SYBR Green DNA, 72 h; series mostly up to 12.8 µM
Summary of the method: as §1

HB3 = conditions: P. falciparum in erythrocytes, SYBR Green DNA, 72 h; series mostly up to 12.8 µM
Summary of the method: as §1

ICS = conditions: P. falciparum in erythrocytes, SYBR Green DNA, 72 h; series mostly up to 12.8 µM
Summary of the method: as §1

JCK = conditions: P. falciparum in erythrocytes, SYBR Green DNA, 72 h; series mostly up to 12.8 µM
Summary of the method: as §1

N140 = conditions: P. falciparum in erythrocytes, SYBR Green DNA, 72 h; series mostly up to 12.8 µM
Summary of the method: as §1

P93_24 = conditions: P. falciparum in erythrocytes, SYBR Green DNA, 72 h; series mostly up to 12.8 µM
Summary of the method: as §1

P94_40 = conditions: P. falciparum in erythrocytes, SYBR Green DNA, 72 h; series mostly up to 12.8 µM
Summary of the method: as §1

PAD = conditions: P. falciparum in erythrocytes, SYBR Green DNA, 72 h; series mostly up to 12.8 µM
Summary of the method: as §1

PC15 = conditions: P. falciparum in erythrocytes, SYBR Green DNA, 72 h; series mostly up to 12.8 µM
Summary of the method: as §1

PC26 = conditions: P. falciparum in erythrocytes, SYBR Green DNA, 72 h; series mostly up to 12.8 µM
Summary of the method: as §1

PC49 = conditions: P. falciparum in erythrocytes, SYBR Green DNA, 72 h; series mostly up to 12.8 µM
Summary of the method: as §1

SC27B = conditions: P. falciparum in erythrocytes, SYBR Green DNA, 72 h; series mostly up to 12.8 µM
Summary of the method: as §1

TAB109 = conditions: P. falciparum in erythrocytes, SYBR Green DNA, 72 h; series mostly up to 12.8 µM
Summary of the method: as §1

TAB113 = conditions: P. falciparum in erythrocytes, SYBR Green DNA, 72 h; series mostly up to 12.8 µM
Summary of the method: as §1

TAB165 = conditions: P. falciparum in erythrocytes, SYBR Green DNA, 72 h; series mostly up to 12.8 µM
Summary of the method: as §1

W2 = conditions: P. falciparum in erythrocytes, SYBR Green DNA, 72 h; series mostly up to 12.8 µM
Summary of the method: as §1

Measured: Potency

C/C=C\C(=O)N(CC)c1ccccc1C
inactive: all assays above
